In PubChem BioAssay (EPA / NIEHS) one finds outcome and AC50 data, which are given here for 24 compounds.

Molecules are shown by their SMILES. The source made the active and inactive calls. Rule for the calls: active = hit-call score of the fitted dose curve at least 0.9, where 1 is the maximum; inactive = score below 0.9.

A short description of this assay: CCTE_Padilla_ZF_Score.Edema: CCTE's 144 Hour Post-fertilization zebrafish Assay Score for Edema Malformation, Padilla Lab (AID 2284406). The method, then: CCTE_Padilla_ZF_Phenotype_Score is a whole embryo, multiplexed assay using zebrafish ova exposed for 144 hours post fertilization on a 96-well plate.CCTE_Padilla_ZF_Score.Edema is one of one assay component(s) measured or calculated from the CCTE_Padilla_ZF_Phenotype_Score assay. It is designed to make measurements of zebrafish development as detected with brightfield microscopy of developing zebrafish embryos.Data from the assay component CCTE_Padilla_ZF_Score.Edema was analyzed into 1 assay endpoints. This assay endpoint, CCTE_Padilla_ZF_Score.Edema, was analyzed in the positive analysis fitting direction relative to DMSO as the negative control and baseline of activity. Using a type of viability reporter, gain-of-signal activity can be used to understand changes in developmentals as they relate to the whole embryo. To generalize the intended target to other relatable targets, this assay endpoint is annotated to the zebrafish development intended target family, where the subfamily is embryonic edema.
Zebrafish husbandry: Wild type adult zebrafish (Danio rerio; undefined outbred stock obtained from Aquatic Research Organisms, Hampton, NH, 03842) were housed in an AAALAC-approved animal facility at 28C with a 14:10 h light: dark cycle (lights on at 08:30 h). Adult fish (2-3 females per male; density = 15-20 adults per tank) were kept in one of several 9-liter (L) flow-through colony tanks (Aquaneering Inc., San Diego, CA). All adults in a colony tank were placed in a 2 L (static) breeding tank (Aquatic Habitats, Apopka, FL) one hour prior to light onset. Typically, adults from two to three colony tanks were mated on the same day. Two hours after light onset the adults were returned to the colony tank. All embryos were gathered from each breeder tank, pooled, and placed in a 28C water bath for 2 h, followed by two washes with 0.06% bleach (v/v) in 10% Hanks' Balanced Salt Solution (13.7 mM NaCl 0.54 mM KCl, 25 uM Na2HPO4, 130 uM CaCl2 100 um MgSO4 and 420 um NaHCO3,), hereafter referred to as Hanks' solution, for 5 min in order to remove any residual bacteria or fungi. Immediately following washing, the embryos were examined, and healthy embryos were separated from dead or unfertilized eggs and moved into fresh Hanks'. Chemical exposures: Zebrafish embryos were exposed in 96-well plates. Between 6- and 8-hours post fertilization (hpf), healthy embryos (with chorions) were transferred, one embryo per well, into 96 well (0.5 mL) microtiter plates (Cell Culture-Treated, Flat-Bottom Microplate 96 well [Corning Costar, Kennebunk, ME; Cat 09-761-145]) filled with 200 uL of Hanks' solution. A random number generator was used to assign the order in which the rows of embryos were plated in 96 well plates each week. After plating, the embryos were dosed with 0.8 uL of the chemical dosing solution then immediately sealed with AlumaSeal II (Excel Scientific Inc, Victorville, CA) to prevent volatilization of the chemicals, and then placed in a leakproof secondary container. These containers were placed in an incubator maintained on a 14:10 h light: dark cycle at 26C for rearing. On 5 dpf, live larvae were gently moved out of the plate with test chemicals and into a new 96 well mesh plate (Millipore Corp., Bedford, MA) with just the Hanks' solution. Once within the mesh well plate, the animals were rinsed with 400 uL of fresh Hanks' three times, and then the plates were covered with a non-adhesive material (Microseal A, BioRad, Hercules, CA), plate lid added, and then plate sides wrapped in Parafilm (PM992, Bermis Company, Neenah, WI), and returned to the incubator. This rinse on 5 dpf was conducted to lessen the possible exposure of the human assessors to the chemicals during detailed examination of each larva at 6 dpf.Larval assessments: On 6 dpf between 8 and 10 AM, two individual assessors, blinded to the chemical treatments, independently examined each larva for mortality, hatching status, and malformations using an Olympus SZH10 stereo microscope. […]
In the case of `O=CC(F)(F)C(F)(F)C(F)(F)F`, the outcome was inactive.

`CN(CCO)S(=O)(=O)C(F)(F)C(F)(F)C(F)(F)C(F)(F)C(F)(F)C(F)(F)C(F)(F)C(F)(F)F`: the call was inactive.

In the case of `O=C(OC(=O)C(F)(F)C(F)(F)F)C(F)(F)C(F)(F)F`, the result was inactive.

With `O=C(F)C(F)(F)C(F)(F)C(F)(F)C(=O)F`, the call was inactive.

Regarding `O=CC(F)(F)C(F)(F)C(F)(F)C(F)F`, the outcome was inactive.

In the case of `COC(=O)C(F)(F)C(F)(F)C(F)(F)C(F)(F)C(F)(F)F`, the compound was classed as inactive.

With `O=C(CC(=O)C(F)(F)C(F)(F)C(F)(F)F)c1cccs1`, the compound was classed as inactive.

Turning to `O=P(O)(O)CCC(F)(F)C(F)(F)C(F)(F)C(F)(F)C(F)(F)C(F)(F)F`, the AC50 was 23.9 µM (active).

Take `FC(F)(F)C1(F)C(F)(F)C(F)(F)C(F)(F)C(F)(C(F)(F)F)C1(F)F` (centres undefined): the call was inactive.

As for `OCC(F)(F)C(F)(F)C(F)(F)C(F)(F)C(F)(F)C(F)(F)C(F)(F)C(F)(F)C(F)(F)C(F)(F)C(F)(F)F`, the result was inactive.

Regarding `NC(C(F)(F)F)C(F)(F)F`, the compound was called inactive.

On to `O=C(O)CCC(F)(F)C(F)(F)C(F)(F)C(F)(F)C(F)(F)F`, for which the AC50 was 10.7 µM (active).

In the case of `FC(OC(F)(F)C(F)(F)C(F)(F)F)C(F)(F)F` (centres undefined), the compound was classed as inactive.

For the compound `O=P(O)(O)CCC(F)(F)C(F)(F)C(F)(F)C(F)(F)C(F)(F)C(F)(F)C(F)(F)C(F)(F)F`, the AC50 is 1.69 µM (active).

In the case of `FC(F)(F)N1C(F)(F)C(F)(F)OC(F)(F)C1(F)F`, the result was inactive.

For `O=C1OC(=O)C(F)(F)C1(F)F`, the call was inactive.

For `FCOC(C(F)(F)F)C(F)(F)F`, the compound was called inactive.

Turning to `C=CC(=O)OCCC(F)(F)C(F)(F)C(F)(F)C(F)(F)C(F)(F)C(F)(F)C(F)(F)C(F)(F)F`, the compound was classed as inactive.

Consider `O=C(O)C(F)(F)OC(F)(F)C(F)(F)OC(F)(F)C(F)(F)OC(F)(F)C(F)(F)C(F)(F)C(F)(F)F`, for which the AC50 is 3.21 µM (active).

`FC1(F)C=CC(F)(F)C1(F)F`: the compound was called inactive.

In the case of `FC(F)(F)C1(F)C(F)(F)C(F)(F)C(F)(F)C1(F)F`, the compound was classed as inactive.

Turning to `O=C(O)CCC(F)(F)C(F)(F)C(F)(F)C(F)(F)C(F)(F)C(F)(F)F`, the call was inactive.

With `C=CC(F)(F)C(F)(F)C(F)(F)C(F)(F)F`, the outcome was inactive.

For the compound `FC(F)=C(F)C(F)(F)C(F)(F)C(F)(F)C(F)F`, the compound was called inactive.
